Screens from PubChem.
Marburg entry inh = inhibitors of Marburg virus binding or cell entry | Potency, µM (titrated, usually from 37.8 µM), most hits filed as inhibitors | hit rate 1.8% among 300,000 | Marburg virus pseudotyped entry inhibition, cell reporter | AID 540276; calls by dose curve; tested in HEK293 cells
VACV Venus inh = inhibitors of vaccinia virus (Venus reporter); Vaccinia virus Venus reporter expression, fluorescence; Potency, µM (titrated, usually from 36.5 µM), hits mostly inhibitors; hit rate 0.46% among 330,000; calls by dose curve; tested in A549 cells; note: nearly all actives have a fitted effect of over 30% in size
Vaccinia mCherry = inhibitors of vaccinia virus infection (mCherry reporter signal) | AID 720579 | hit rate 0.63% among 310,000 | Vaccinia virus mCherry reporter infection, fluorescence | Potency, µM (series often up to 36.5 µM), actives largely listed as inhibitors; calls by dose curve; tested in A549 cells; note: nearly all actives have a fitted effect of over 35% in size
FMDV inh = blocks foot and mouth disease virus; Potency, µM (top dose mostly 57.9 µM), usual class: inhibitors; hit rate 1.2% among 410,000; FMDV antiviral cell-based qHTS; AID 1159524; calls by dose curve; tested in HEK293T cells; note: read-out not given here; nearly all actives have a fitted effect of over 45% in size
LASV entry inh = inhibitors of Lassa virus binding or cell entry; Lassa virus pseudotype entry inhibition, cell reporter; hit rate 1.2% among 300,000; Potency, µM (titrated, usually from 37.9 µM), hits mostly inhibitors; calls by dose curve; tested in HEK293 cells; note: nearly all actives have a fitted effect of over 50% in size
Numbers stand for hits; ! = a repeat was not active. The list is not random: actives were taken first. Their share in the collection is about 3.2%.

Screening CC(=O)N1Cc2ccccc2C(C)CC12CCCC2 (configuration not stated) returned Marburg entry inh inactive, VACV Venus inh inactive, Vaccinia mCherry inactive, FMDV inh 25.1µM and LASV entry inh inactive.
For Cc1[nH]c2c(ccc3cccnc32)c1C the results were Marburg entry inh inactive, VACV Venus inh inactive, Vaccinia mCherry inactive, FMDV inh inactive and LASV entry inh inactive.
Screening COc1ccc(F)cc1S(=O)(=O)NCC(c1ccco1)S(=O)(=O)c1ccc(F)cc1 (configuration not stated) returned VACV Venus inh inactive, Vaccinia mCherry inactive, FMDV inh inactive and LASV entry inh inactive.
COc1ccc(CN(C2CCCC2)S(=O)(=O)c2ccccc2Br)cc1 was read as Marburg entry inh 12.5µM.
C[C@@H]1CN(Cc2ccc3c(c2)CN(Cc2coc4ccccc4c2=O)CCO3)C[C@H](C)O1 was read as VACV Venus inh inactive, Vaccinia mCherry inactive and FMDV inh inactive.
For CCN(CC)CCCN1C(=O)C(=O)/C(=C(\O)c2ccc(Cl)cc2)[C@@H]1c1ccccn1 the results were Marburg entry inh inactive.
Screening COc1ccc(S(=O)(=O)N2CCCCCC2)cc1C(=O)N(C)CCOc1ccc(Cl)cc1 returned Marburg entry inh inconclusive, VACV Venus inh inactive, Vaccinia mCherry inactive, FMDV inh inconclusive and LASV entry inh 18µM.
CC(CSc1nc2ccccc2s1)Cn1c(N2CCCC2)nc2c1c(=O)[nH]c(=O)n2C (configuration not stated) was read as Marburg entry inh 8.9µM, VACV Venus inh inactive, Vaccinia mCherry inactive, FMDV inh inactive and LASV entry inh inactive.
O=C(C[n+]1cccc2cc(Cl)ccc21)c1ccc(Br)cc1 was read as VACV Venus inh inactive and Vaccinia mCherry inactive.
Screening COc1ccc(C(=O)NCC2Cc3cc(C)cc(-c4cc(C(C)=O)ccc4F)c3O2)c(OC)c1OC (configuration not stated) returned VACV Venus inh inactive, Vaccinia mCherry inactive and FMDV inh inactive.
Screening O=C(N/N=C/c1cn(Cc2ccccc2)c2ccccc12)c1cccnc1 returned Marburg entry inh 4.5µM, VACV Venus inh inactive, Vaccinia mCherry inactive, FMDV inh inactive and LASV entry inh inconclusive.
COc1ccc(S(=O)(=O)Nc2ccc(C)cc2)cc1N(C)S(=O)(=O)c1ccc(Cl)cc1 was read as Marburg entry inh inconclusive, VACV Venus inh 17.8µM, Vaccinia mCherry inconclusive and LASV entry inh inconclusive.
`COc1cc(=O)n2c(c1C(=O)NC(C)c1ccco1)CCN(C(=O)c1ccnc(Cl)c1)CC2` (configuration not stated) gave VACV Venus inh inactive, Vaccinia mCherry inactive and FMDV inh inactive.
`COc1cc(Cl)nn(-c2ccccc2)c1=O` gave Marburg entry inh inconclusive, VACV Venus inh inactive, Vaccinia mCherry inactive, FMDV inh inactive and LASV entry inh inactive.
`Cc1c(Cl)cccc1NC(=O)Nc1cc(C(C)(C)C)on1` gave VACV Venus inh inactive, Vaccinia mCherry inactive and FMDV inh inactive.
Screening CCCC(O)c1nc2ccccc2n1CCCOc1ccc(Cl)cc1 (configuration not stated) returned Marburg entry inh inactive, VACV Venus inh inactive, Vaccinia mCherry inactive, FMDV inh 20µM and LASV entry inh inactive.
CC1=NN(c2ccc(C)cc2)C(=O)/C1=C\C=C\c1ccccc1 was read as Marburg entry inh inactive, VACV Venus inh inactive, Vaccinia mCherry inactive, FMDV inh 28µM and LASV entry inh inactive.
Screening CCNc1nc(N)nc(-c2cc(Cl)ccc2O)n1 returned Marburg entry inh inconclusive, VACV Venus inh 10µM, Vaccinia mCherry 10µM, FMDV inh inactive and LASV entry inh inconclusive.
For CCc1cccc(N(C)C(N)=Nc2cccc3ccccc23)c1 the results were Marburg entry inh 11µM, VACV Venus inh inactive, Vaccinia mCherry inactive, FMDV inh inactive and LASV entry inh 13µM.
CCOC(=O)N1CCN(Cc2ccc3c(c2)CN(C(=O)c2noc4c2CCCC4)CCO3)CC1 was read as VACV Venus inh inactive, Vaccinia mCherry inactive and FMDV inh inconclusive.
For Nc1nc(N)c2c(ccc3c2ccn3Cc2cccc([N+](=O)[O-])c2)n1 the results were VACV Venus inh 11µM, Vaccinia mCherry 0.35µM and FMDV inh inconclusive.
CN(C)CCCN(C(=O)c1ccco1)c1nc2ccc(Cl)cc2s1 was read as Marburg entry inh inconclusive, VACV Venus inh inconclusive, Vaccinia mCherry inactive, FMDV inh inactive and LASV entry inh inconclusive.
Screening O=C(c1cc(-c2ccncc2)nc2ccccc12)N1CCN(c2ccccn2)CC1 returned Marburg entry inh inconclusive, FMDV inh inactive and LASV entry inh inactive.
COc1ccc(-c2cn3c(C)c(C(=O)N4CCN(c5ccccc5F)CC4)sc3n2)cc1 was read as VACV Venus inh inactive, Vaccinia mCherry inactive and FMDV inh inactive.
`Cc1ccc(O[C@@H]2[C@H](O)CO[C@H]2C=CC#Cc2ccc(C(C)(C)C)cc2)cc1` gave Marburg entry inh inactive and LASV entry inh inconclusive.
For Cc1ccc2sc(N(CCCN(C)C)C(=O)c3ccc(Br)s3)nc2c1C the results were Marburg entry inh 15µM, VACV Venus inh inactive, Vaccinia mCherry inconclusive, FMDV inh inactive and LASV entry inh inconclusive.
Cc1cccc2cc(CN(Cc3ccccc3)Cc3nnnn3Cc3ccccc3)c(=O)[nH]c12 was read as VACV Venus inh inactive and Vaccinia mCherry inactive.
`CC1Cc2ccccc2N1S(=O)(=O)c1cccc(C(=O)NCc2ccco2)c1` (configuration not stated) gave Marburg entry inh inconclusive, VACV Venus inh inactive, Vaccinia mCherry inactive, FMDV inh inactive and LASV entry inh 10µM.
For OCCCCNCc1ccc(OCc2ccc(Cl)cc2Cl)cc1 the results were Marburg entry inh 5.8µM, VACV Venus inh inconclusive, Vaccinia mCherry 28µM and LASV entry inh inconclusive.
For Cc1ccc2nccc(/C=C/c3ccc(N(C)C)cc3)c2c1 the results were VACV Venus inh inactive and Vaccinia mCherry inactive.
`O=c1[nH]c(SCCOc2ccccc2F)nc2ccccc12` gave Marburg entry inh inconclusive, VACV Venus inh inactive, Vaccinia mCherry inactive, FMDV inh inactive and LASV entry inh inactive.
For O=S(=O)(Nc1cc(S(=O)(=O)N2CCOCC2)ccc1NCC1CCCO1)c1ccc(F)cc1 (configuration not stated) the results were Marburg entry inh inconclusive, VACV Venus inh inconclusive, Vaccinia mCherry 2.2µM, FMDV inh inactive and LASV entry inh inactive.
Screening COc1cc(NC(=O)c2ccccc2Cl)ccc1NC(=O)c1ccco1 returned Marburg entry inh inactive, VACV Venus inh inconclusive, Vaccinia mCherry 14µM, FMDV inh inactive and LASV entry inh inactive.
